Measurements: paper PMC4336329 (PLoS ONE, 2015)
The whole screen tested about 310,000 compounds, of which about 14,000 (4.5%) showed an effect of 50% or more. The effect is printed as a negative number. The full list was thinned out, with strong results kept by preference.

Target: human ether-à-go-go-related gene (hERG) potassium channel (human, UniProt Q12809)
Assay: primary screen, population patch clamp on CHO cells stably expressing hERG; higher = less effect of the substance
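Also: peak tail current of the secondary pulse compared with the same well before compound.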

Chain of human ether-à-go-go-related gene (hERG) potassium channel (Q12809 whole entry, looked up): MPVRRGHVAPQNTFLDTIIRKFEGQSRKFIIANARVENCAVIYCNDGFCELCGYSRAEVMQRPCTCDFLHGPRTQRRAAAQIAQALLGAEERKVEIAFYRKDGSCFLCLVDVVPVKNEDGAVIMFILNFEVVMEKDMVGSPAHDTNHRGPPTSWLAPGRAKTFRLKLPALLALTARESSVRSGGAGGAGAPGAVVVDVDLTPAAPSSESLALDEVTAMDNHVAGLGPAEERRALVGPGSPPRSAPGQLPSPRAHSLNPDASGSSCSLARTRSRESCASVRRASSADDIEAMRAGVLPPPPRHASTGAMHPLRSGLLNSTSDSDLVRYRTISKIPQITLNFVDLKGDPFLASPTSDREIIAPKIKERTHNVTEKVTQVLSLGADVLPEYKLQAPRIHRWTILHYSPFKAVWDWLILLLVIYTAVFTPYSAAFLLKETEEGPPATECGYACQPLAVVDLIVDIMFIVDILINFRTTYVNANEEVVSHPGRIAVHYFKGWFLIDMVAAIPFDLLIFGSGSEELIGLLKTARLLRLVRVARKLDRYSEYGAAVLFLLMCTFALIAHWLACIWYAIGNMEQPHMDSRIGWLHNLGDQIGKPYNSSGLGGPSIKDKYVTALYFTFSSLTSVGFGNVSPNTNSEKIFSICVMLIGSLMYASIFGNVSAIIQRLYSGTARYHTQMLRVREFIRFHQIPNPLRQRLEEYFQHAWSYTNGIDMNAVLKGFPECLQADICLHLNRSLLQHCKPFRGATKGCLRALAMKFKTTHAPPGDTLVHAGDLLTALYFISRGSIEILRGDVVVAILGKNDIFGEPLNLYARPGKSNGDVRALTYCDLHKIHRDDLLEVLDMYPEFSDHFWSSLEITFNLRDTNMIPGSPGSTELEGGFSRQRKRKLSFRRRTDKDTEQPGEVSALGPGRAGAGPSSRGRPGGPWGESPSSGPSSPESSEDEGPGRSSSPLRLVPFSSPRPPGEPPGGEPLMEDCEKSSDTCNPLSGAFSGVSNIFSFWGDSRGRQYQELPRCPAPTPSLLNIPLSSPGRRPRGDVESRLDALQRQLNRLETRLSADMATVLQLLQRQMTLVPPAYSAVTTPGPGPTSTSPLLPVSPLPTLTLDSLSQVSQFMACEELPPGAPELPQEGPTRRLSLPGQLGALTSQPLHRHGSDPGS

SMILES	hERG current change (%, negative = inhibition) at 10uM
CCOC(=O)CSc1nnc(CCc2nc3ccccc3[nH]2)n1C	-0.184%
c1ccc2c(c1)OCCOCCOCCOCCOc1ccccc1OCCOCCOCCO2	-62.1%
O=C(CNC(=O)c1ccccc1)OCc1ccc([N+](=O)[O-])cc1	-33.9%
COc1ccc(/C=C/C(=O)c2ccc3c4c(cccc24)CC3)cc1OC	20.8%
Cc1cccn2c(=O)c(/C=C(\C#N)S(=O)(=O)c3ccccc3)c(N3CCN(Cc4ccccc4)CC3)nc12	-4.68%
NC(=S)NNc1c(F)c(F)c(F)c(F)c1F	28.9%
CC(C)OCC(O)CN1CCN(CC(O)COc2ccc3c(c2)OCO3)CC1 (stereo not shown)	-33.3%
COc1ccc(CCNC(=O)/C=C/c2ccco2)cc1OC	0.593%
CN(C)CCCNc1ncnc2c1c(-c1ccccc1)cn2-c1ccccc1	-64.4%
CCOC(=O)C1(CCOc2ccccc2)CCN(Cc2cccc3c2OCO3)CC1	-64.6%
Cc1cc(NC(=O)c2cc(-c3ccc(Br)cc3)on2)no1	17.6%
CCOc1cc(/C=C2\SC(=N)N(c3nonc3N)C2=O)ccc1OCC(N)=O	7.01%
CCOc1cc(/C=C/C(=O)c2ccc(OC)c(CN3CCOCC3)c2)cc(Br)c1O	-32.5%
CN(C)CCCNC(=O)c1ccc(Cl)c(S(=O)(=O)N(C)c2ccccc2)c1.Cl	-35%
Cc1c(Cl)cccc1NC(=O)Nc1ccccc1C(N)=O	19%
O=[N+]([O-])c1ccc(CSc2nnc(Cc3ccccc3)n2-c2ccc(F)cc2)cc1	-48.7%
CNC(=O)C1CC(=O)N(Cc2ccc(OC)c(OC)c2)C(=Nc2ccc(OC)cc2)S1 (stereo not shown)	-6.01%
Cc1cc(C)nc(NC(N)=NC(C)c2ccccc2)n1 (stereo not shown)	-0.0621%
Cc1ccc(/C=C/C(=O)N2CCCN(C(=O)/C=C/c3ccc(C)cc3)CC2)cc1	-74.8%
Cc1cc(C)n2nc(NCc3cccc(Br)c3)nc2n1	-70%
CCCc1ccc(OCCNC(=O)CC)cc1	-10.9%
O=C(Nc1ccc(-n2cccn2)cc1)C1CCN(Cc2ccccn2)CC1	-16.7%

SMILES	hERG current change (%, negative = inhibition) at 10uM
O=C(CCCSc1nc2ccccc2[nH]1)NCc1ccccc1	-23.9%
O=C(NCCCc1ccncc1)C1CCC(=O)N(Cc2cccc(C(F)(F)F)c2)C1 (stereo not shown)	-18.7%
CN1C2C=C(N(CCc3ccccc3)C(=O)c3ccc(Cl)cc3)CC1CC2.Cl (stereo not shown)	-74.8%
CCN(CC(=O)NC1CCS(=O)(=O)C1)C(=O)COc1ccccc1-c1ccccc1 (stereo not shown)	11.7%
CCN(CC)CCN1C(=O)C(=O)/C(=C(/O)c2c(C)[nH]c(C(=O)OC)c2C)C1c1ccccc1OC (stereo not shown)	20.8%
O=C(CSc1nc2c([nH]c3ccccc32)c(=O)n1-c1ccccc1)NCC1CCCO1 (stereo not shown)	3.52%
CNc1ccc(Cl)cc1C(N)=O	26.1%
COc1ccc(S(=O)(=O)NCC(=O)N(CC(=O)NCc2ccco2)Cc2ccccc2)cc1	-10.6%
Cc1cccc(CN2CCCC(C(=O)Nc3ccccc3Oc3cccnc3)C2)c1 (stereo not shown)	-43.9%
Clc1ccc(Cn2cccc2C2=NCCO2)cc1	4.69%
Cc1ccc(NC(=O)CSCC(=O)OC(C)C(=O)Nc2ccc(S(N)(=O)=O)cc2)c(C)c1 (stereo not shown)	5.08%
Cc1ccc(-n2c(SCC(=O)N3CCCC3)nc3c(c2=O)SCC3)cc1	5.3%
COCCn1c(SCC(=O)Nc2cc(C)nn2-c2ccccc2)nnc1-c1ccncc1	-37.7%
COc1cc(NC(=O)c2ccc(N)nc2)cc(C(=O)Nc2cccc(C(F)(F)F)c2)c1	-5.66%
COc1ccccc1NC(=O)CSc1nc2ccccc2c(=O)n1CCNC(C)=O	-62.2%
COc1ccc(NC(=O)c2ccc(NC(=O)CSc3nccc(=O)[nH]3)cc2)cc1	15.4%
Nc1ccc(-c2cnc3ccccc3n2)cc1	0.217%
COCCSc1ccccc1C(=O)N1CCN(c2ccccc2OC)CC1	8.73%
Cn1nc(C(C)(C)C)cc1C(=O)NNC(=O)c1ccccc1Cl	14.1%
CCc1cccc(C)c1NC(=O)C1CCN(C(=O)c2ccc([N+](=O)[O-])cc2)CC1	-48.2%
C/C(N)=C(/C#N)C(=O)COC(=O)CC1CCCC1	-2.15%
C=CCn1c(SCC(=O)Nc2ccccc2)nc2scc(-c3cccs3)c2c1=O	8.69%

SMILES	hERG current change (%, negative = inhibition) at 10uM
Cc1ccc(C(=O)N2CCN(C)CC2)cc1S(=O)(=O)N1CCCCCC1	-25.9%
CCCCNC(=O)c1cccc(NC(=O)C(=O)c2ccccc2NC(C)=O)c1	-19.1%
N#CCCN1CCN(C(=S)c2ccc(-c3ccc(Cl)cc3)o2)CC1	-55.8%
O=C(O)c1ccc(Cl)c(S(=O)(=O)N(Cc2ccccc2)c2ccc(F)cc2)c1	13.9%
COc1ccc(CC(=O)NCc2cccs2)cc1OC	2.71%
CCn1ccnc1CN1CCCC(CO)(Cc2cccc(OC)c2)C1 (stereo not shown)	-17.7%
CC(=O)N1CCC2(CC1)CC(=O)c1cc(OCC(=O)N3CCCC3)ccc1O2	9.03%
O=C(COC(=O)c1ccc(O)cc1)NC1CCCC1	14%
CCC(C)NC(=O)CSC1=Nc2ccccc2C2=NC(CC(=O)NCc3ccccc3)C(=O)N12 (stereo not shown)	-0.668%
c1ccc2c(c1)ncn2-c1ccc(-c2ccnc3ncnn23)cc1	-68%
COc1ccc(CCNC(=O)NC2CCCCC2)cc1OC	8.03%
COc1ccc2c(c1)c(C(=O)OCCN(C)C)c(C)n2C.Cl	-1.4%
O=C(/C=C/c1ccc(N2CCOCC2)cc1)c1ccccc1	-1.16%
CCC(C)[C@H](NC(=O)OC(C)(C)C)C(=O)N/N=C/c1ccc2nccnc2c1 (stereo partly shown)	-13.8%
COc1ccc(CCCC(=O)Nc2cc(C)ccc2OC)cc1	-14.2%
O=C(Nc1ccc2c(c1)OCO2)C1CCN(C(=O)c2ccc(Br)cc2)CC1	-70.5%
CC(C)c1ccc(CN2CCC(C(=O)NCc3cccnc3)CC2)cc1.O=C(O)C(=O)O	-52.1%
COc1ccc(Cl)cc1NC(=O)C(C)N1CCN(C/C=C/c2ccccc2)CC1.O=C(O)C(=O)O (stereo not shown)	-63.4%
OCCC#Cc1ccc(CN2CCN(Cc3ccccc3)C(CCO)C2)cc1 (stereo not shown)	-15%
Cc1ccc(C(=O)Nc2nc3ccccc3n2CCN2CCCC2)cc1	-53.8%
CCc1ccc(NC(=O)CNCc2ccc(OC)c(OC)c2)cc1.O=C(O)C(=O)O	-21.3%
Cc1cc(C(F)F)n2nc(C(=O)Nc3ccc(S(=O)(=O)NC45CC6CC(CC(C6)C4)C5)cc3)nc2n1	-8.28%

SMILES	hERG current change (%, negative = inhibition) at 10uM
CN(C(=O)c1ccccc1C(=O)OCC(=O)Nc1ccccc1)c1ccccc1	0.655%
O=C(NC1CC1)c1cc(-c2ccccn2)nc2ccccc12	-29.5%
Cc1ccc(C)c(N2CCN(CCCNC(=O)Cn3c(=O)c4cccn4c4cccnc43)CC2)c1	-59.6%
NNC(=O)C1CC1c1ccc(Cl)cc1 (stereo not shown)	9.11%
c1ccc2c(c1)OCCOCCOCCO2	10%
CC(=O)c1ccc(-n2c(C)c(C(C)=O)c3cc(O)ccc32)cc1	8.94%
Cc1ccc(-c2cn3nc(C)c(C)nc3n2)cc1	-6.47%
Cc1cccc(OCC(=O)N2CCN(C(=O)Cc3ccccc3)CC2)c1	-13.2%
COc1ccc(-c2cc(N3CCCC3)n3ncnc3n2)cc1	-64.5%
CC1=CC=CC2=N/C(=N\S(=O)(=O)c3ccc(F)cc3F)c3ccccc3CN12	-20.3%
O=C(NCc1nnc(SCC(=O)N2CCN(c3ccccc3)CC2)o1)c1ccc(F)cc1	-5.96%
COc1ccc(CC(=O)N2CCc3cc(OC)c(OC)cc3C2O)cc1OC (stereo not shown)	8.05%
CCC1CCCCN1C(=O)c1ccc2c(c1)C(=O)N(c1ccc(C)cc1)C2=O (stereo not shown)	-8.83%
O=c1[nH]c2cc3c(cc2cc1C(c1nnnn1Cc1ccccc1)N1CCN2CCCC2C1)OCCO3 (stereo not shown)	-0.778%
CN(C)S(=O)(=O)N1CCN(c2ccnc3cc(Cl)ccc23)CC1	-76.2%
Br.Cc1ccc(Cn2c(=N)n(CC(=O)c3ccc([N+](=O)[O-])cc3)c3ccccc32)cc1	-4.3%
CCCC(c1nnnn1Cc1ccco1)N1CCN(c2ccccc2)CC1.Cl (stereo not shown)	-19.6%
COc1ccccc1CCNC(=O)CCC(=O)N1CC2C[C@@H](C1)Cn1c2cccc1=O	6.31%
Cc1ccc(CCNC(=O)CNS(=O)(=O)c2ccc3nc(C)sc3c2)cc1	2.53%
